# Results filed as inconclusive are left out. Entries that show only a call come without a potency. The source made the active and inactive calls. Unless noted, the call rests on the fitted dose curve; in most records, active means well fitted curve in the direction sought with a large enough effect in the repeat runs; inconclusive means weak or mixed curves; inactive means no such curve, though single readings can be large; an effect the other way counts as inactive or inconclusive.
# Experiments:
# [1] = Human pregnane X receptor (PXR) small molecule agonists, qHTS cell viability counter screen (AID 1346977); further: nearly all actives have a fitted effect of over 50% in size; further: potency means the concentration at half of the fitted maximal effect
# Outline: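 Measures live-cell protease fluorescence (CellTiter-Fluor) in PXR-Luc HepG2 cells treated 24hr with compounds at 37C. Cells had 5hr to attach before pin transfer of DMSO solutions.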
# [2] = Caspase-3/7 induction in HepG2 cells by small molecules, qHTS assay (AID 1346978); further: nearly all actives have a fitted effect of over 15% in size
# Outline: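 Caspase-3/7 induction was measured by Caspase-Glo 3/7 luminescence (30 min, room temperature) after a 17 hr compound exposure of wild-type HepG2 cells seeded at 2,000 per well and pre-incubated 5 hr.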
# [3] = Caspase-3/7 induction in CHO-K1 cells by small molecules, qHTS cell viability counter screen (AID 1346979); further: nearly all actives have a fitted effect of over 35% in size
# Outline: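 In the same wells as the caspase read, viability of compound-treated wild-type CHO-K1 cells was assessed using CellTiter-Fluor, added after 16hr at 37C and measured by fluorescence following 1hr further incubation.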
# [4] = Caspase-3/7 induction in CHO-K1 cells by small molecules, qHTS assay (AID 1346980); further: nearly all actives have a fitted effect of over 15% in size
# Outline: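 Luminescent Caspase-Glo 3/7 read (30min, room temperature) quantified apoptosis induction. Cells were wild-type CHO-K1, treated with compound for 17hr at 37 C and 5% CO2.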
# [5] = Caspase-3/7 induction in HepG2 cells by small molecules, qHTS cell viability counter screen (AID 1346981); further: series mostly up to about 92 µM; nearly all actives have a fitted effect of over 30% in size
# Outline: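 Multiplexed with the caspase-3/7 assay: HepG2 cells, 16 hr compound treatment, CellTiter-Fluor viability detection by fluorescence.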
# [6] = molecular target: Acetylcholinesterase (Homo sapiens) (UniProt P22303); experiment: Acetylcholinesterase (AChE) small molecule antagonists: colormetric cell-based qHTS assay (AID 1347395; calls by dose curve; further: nearly all actives have a fitted effect of over 30% in size)
# Chain of Acetylcholinesterase (Homo sapiens) (P22303 whole entry, looked up): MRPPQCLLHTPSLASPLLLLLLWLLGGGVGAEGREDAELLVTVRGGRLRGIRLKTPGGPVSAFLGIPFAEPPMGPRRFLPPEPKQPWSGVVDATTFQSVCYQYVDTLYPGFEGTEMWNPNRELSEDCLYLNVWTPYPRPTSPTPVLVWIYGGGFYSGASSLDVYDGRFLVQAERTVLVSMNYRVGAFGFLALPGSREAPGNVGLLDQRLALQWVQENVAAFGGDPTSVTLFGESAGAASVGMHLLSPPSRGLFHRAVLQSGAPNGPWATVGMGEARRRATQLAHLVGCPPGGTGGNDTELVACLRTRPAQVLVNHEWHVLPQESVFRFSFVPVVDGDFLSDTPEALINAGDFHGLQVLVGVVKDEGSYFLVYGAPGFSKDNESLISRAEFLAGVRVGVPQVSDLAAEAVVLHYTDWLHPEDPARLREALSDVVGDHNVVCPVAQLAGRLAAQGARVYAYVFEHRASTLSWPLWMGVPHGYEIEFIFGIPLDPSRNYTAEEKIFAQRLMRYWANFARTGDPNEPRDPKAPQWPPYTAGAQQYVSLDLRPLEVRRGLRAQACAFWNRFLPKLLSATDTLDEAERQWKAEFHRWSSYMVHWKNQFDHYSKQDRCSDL
# Outline: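 Endogenous AChE of human neuroblastoma SH-SY5Y cells was measured with an Ellman-type DTNB/acetylthiocholine mix. Compound pretreatment lasted 30 min at 37 C; substrate reaction ran 90 min at 37 C.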
# [7] = molecular target: Nuclear receptor subfamily 1 group I member 2 (Homo sapiens) (UniProt O75469); experiment: Human pregnane X receptor (PXR) small molecule agonists, qHTS assay (AID 1346982); further: nearly all actives have a fitted effect of over 35% in size; further: potency means the concentration at half of the fitted maximal effect
# Chain of Nuclear receptor subfamily 1 group I member 2 (Homo sapiens) (O75469 whole entry, looked up): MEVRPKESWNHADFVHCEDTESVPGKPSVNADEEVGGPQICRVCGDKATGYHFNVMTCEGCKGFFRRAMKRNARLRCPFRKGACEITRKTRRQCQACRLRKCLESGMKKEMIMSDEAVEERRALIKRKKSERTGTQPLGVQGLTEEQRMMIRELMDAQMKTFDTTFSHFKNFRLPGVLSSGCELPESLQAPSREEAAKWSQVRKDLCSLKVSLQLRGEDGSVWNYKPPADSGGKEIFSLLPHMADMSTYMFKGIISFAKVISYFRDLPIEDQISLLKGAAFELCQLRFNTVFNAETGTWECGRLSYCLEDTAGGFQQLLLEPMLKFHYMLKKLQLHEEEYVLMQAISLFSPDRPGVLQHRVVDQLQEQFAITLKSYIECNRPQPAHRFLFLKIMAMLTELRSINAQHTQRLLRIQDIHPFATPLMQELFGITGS
# Outline: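 We seeded PXR-Luc HepG2 cells in assay medium containing 5% charcoal-stripped FBS, added compounds 5 hr later, incubated 24 hr, and read luminescence with ONE-Glo reagent.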
SMILES,Potency [1],Potency [2],Potency [3],Potency [4],Potency [5],Potency [6],Potency [7]
C=CCBr,inactive,inactive,inactive,inactive,inactive,inactive,
CC1CN1 (stereo not drawn),inactive,inactive,,inactive,inactive,inactive,inactive
CCCCC/C=C\C/C=C\C/C=C\C/C=C\CCCC(=O)NCC(=O)O,inactive,inactive,,,inactive,inactive,inactive
Oc1cc(Cl)c(Cl)c(Cl)c1Cl,29.9 µM (active),inactive,,inactive,,inactive,33.6 µM (active)
C=CCOC(=O)c1ccccc1N,inactive,inactive,,inactive,inactive,inactive,inactive

# From PubChem BioAssay (Tox21)
